# High-throughput results: PubChem BioAssay, several laboratories
# Hits are enriched below; roughly 6.7% of the tested compounds scored in any of these assays.
# BoNT-F LC inh = BoNT/F light chain protease inhibitors, primary screen, biochemical, flow cytometry, MLPCN library; Botulinum neurotoxin type F light chain protease (Clostridium botulinum); Multiplex microsphere protease cleavage assay; inhibition, % at 10 µM; 360,000 tested, 0.22% active; AID 588497, 2011; in the data active means inhibition above about 35%, passing the limit was not always enough; inconclusive means no clear call, values can overlap the other calls; further: plate controls were buffer without enzyme for full effect and enzyme alone for no effect
# Anthrax LF inh2 = Bacillus anthracis LF protease inhibitors, primary screen, biochemical, multiplex microsphere, MLPCN library. inhibition, % at 10 µM. 360,000 tested, 0.12% active. multiplex microsphere protease cleavage assay; further: plate controls were buffer without enzyme for full effect and enzyme alone for no effect
# Bead autofluor = compound fluorescence in toxin protease inhibitor counterscreen | compound autofluorescence counterscreen, microsphere flow cytometry; stronger effect = higher value | fluorescence intensity (test concentration not listed) | 360,000 tested, 3.1% active | AID 624483; in the data active means fluorescence intensity above about 16000; inconclusive means no clear call, values can overlap the other calls
# GDH-TPI inh = GDH-TPI coupling enzyme inhibitors, primary screen, artefact control for M. tuberculosis FBA inhibitor project, biochemical, absorbance, full deck; GDH-TPI coupled enzyme counterscreen, NADH absorbance; inhibition, % at 4.8 µM; 360,000 tested, 1.2% active; in the data active means inhibition above about 30%;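 further: 0% = DMSO wells and 100% = wells lacking the enzyme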
# BoNT A protease = BoNT/A light chain protease inhibitors, primary screen, biochemical, flow cytometry, MLPCN library; Botulinum neurotoxin type A light chain protease (Clostridium botulinum A str. ATCC 3502); multiplex microsphere protease substrate cleavage; inhibition, % at 10 µM; 360,000 tested, 0.17% active; AID 588499, 2011; further: plate controls were buffer without enzyme for full effect and enzyme alone for no effect
# Mtb FBA inh = Mtb FBA enzyme inhibitors, primary screen, biochemical, fluorescence, strain H37Rv. 360,000 tested, 2.3% active. inhibition, % at 1 µM. Fructose-bisphosphate aldolase (Mycobacterium tuberculosis (strain ATCC 25618 / H37Rv)), …. AID 588726, 2011. purified M. tuberculosis FBA, fluorescence read-out; in the data active means inhibition above about 27%;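 further: 0% = vehicle and 100% = reference inhibitor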
# Target sequence (P9WQA3 whole entry, looked up): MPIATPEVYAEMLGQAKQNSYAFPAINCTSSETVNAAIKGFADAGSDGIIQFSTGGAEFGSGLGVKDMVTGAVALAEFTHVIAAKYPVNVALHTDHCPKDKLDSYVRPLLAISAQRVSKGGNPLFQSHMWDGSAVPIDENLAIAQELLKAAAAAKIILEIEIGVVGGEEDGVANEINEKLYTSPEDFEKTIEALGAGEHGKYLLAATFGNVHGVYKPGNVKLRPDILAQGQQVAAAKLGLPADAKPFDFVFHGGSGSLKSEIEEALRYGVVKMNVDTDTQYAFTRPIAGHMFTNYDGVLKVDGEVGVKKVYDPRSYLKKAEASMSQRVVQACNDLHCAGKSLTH
# * marks the source's active call; other numbers are inactive results; ? = inconclusive; . = no result given. Unless noted, no stated cut-off is given here; in the data, active means inhibition above about 30%; inconclusive means no clear call, values can overlap the other calls; inactive means below that.
SMILES,BoNT-F LC inh,Anthrax LF inh2,Bead autofluor,GDH-TPI inh,BoNT A protease,Mtb FBA inh
CCOC(=O)c1c(N2C(=O)C=CC2=O)sc(C)c1C,2,-2,10201,4,0,-2
CCN(CC)c1ccc(/C=N/NC(=O)c2cccc(N3CCCC3=O)c2)cc1,-2,0,2474,31*,0,-1
O=C(Nc1ccc2c(c1)OCO2)N1CCN(c2ccccc2)CC1,-5,0,2161,7,-1,1
COc1cc(OC)cc(C(=O)NC(=S)Nc2cc3oc4ccccc4c3cc2OC)c1,-2,0,2527,-3,0,6
O=C(O)C1CCN(C(=O)c2ccc(S(=O)(=O)N3CCCCCC3)cc2)CC1,2,-8,3001,14,0,3
CSc1ccc(Cn2c(C)c(C(=O)NCc3ccc(Cl)c(Cl)c3)sc2=O)cc1,0,-2,5002,10,0,0
Nc1nc(-c2nonc2N)no1,-2,-4,4651,0,-1,-2
COCCCn1c(C)nnc1SCC(=O)NNC(=O)COc1ccc(Cl)cc1,7,12,3611,1,1,3
Cc1ccc(-c2noc(CCC(=O)NCC3CCCO3)n2)cc1 (stereo not drawn),-1,-1,23346*,-4,0,1
O=C(c1ccc(Br)cc1)c1cc(-c2ccccn2)c(N2CCOCC2)s1,5,6,19199*,8,?,-1
CCOC(=O)C1=C(N)OC2=C(C(=O)CC(C)(C)C2)C1c1cccnc1 (stereo not drawn),0,-2,22141*,8,1,-8
Cc1ccc(-c2nc3ccc(Br)cn3c2Cc2ccsc2)cc1,-20,10,5688,.,19,2
COc1ccc(OC)c(N(CC(N)=O)S(=O)(=O)c2ccc(OC)c(OC)c2)c1,0,-1,20080*,-3,0,0
O=C(NCN1CCc2ccccc2C1)c1ccccc1,-6,-1,17046*,11,-2,-3
CCCCSCCCNC(=O)Nc1cccc(OC)c1,-6,3,6678,2,-1,1
Cc1cccn2c(=O)c3cc(C(=O)NC4CCCCC4)n(C)c3nc12,-6,0,5504,8,-1,5
COc1cccc(NC(=O)/C=C/c2ccc(S(=O)(=O)N3CCOCC3)cc2)c1,.,.,.,4,.,5
O=C(NCCCn1ccnc1)c1cc(-c2ccc3c(c2)OCO3)on1,-2,1,20683*,-4,0,1
c1ccc(CNc2nc3ccccc3n3cnnc23)nc1,-8,-3,4589,10,-1,2
Brc1ccc(Oc2ncc(CN3CCOCC3)s2)cc1,12,-10,18177*,3,?,0
CCCCCCC1CC(C)(/C(C)=N/NC(N)=O)OC1=O (stereo not drawn),6,2,18949*,-1,5,7
CCOC(=O)c1[nH]c(C)c(/C(O)=C2\C(=O)C(=O)N(CCN(C)C)C2c2ccc(C)o2)c1C (stereo not drawn),-3,-1,21142*,6,-4,0
CCOC(=O)C(=CNc1ccc2c(c1)CCN2C(C)=O)C(=O)OCC,?,-2,4471,35*,-3,-3
Cc1ccc(S(=O)(=O)Nc2nc(C)c(NC(=O)OCCCl)s2)cc1,-7,-3,21860*,1,-5,0
COc1ccccc1N1CCN(C(=O)c2cc(-c3ccco3)on2)CC1,0,6,5851,-22,1,-1
SMILES,BoNT-F LC inh,Anthrax LF inh2,Bead autofluor,GDH-TPI inh,BoNT A protease,Mtb FBA inh
Cc1cc(NC(=O)c2noc3c2CCCCC3)no1,-7,-2,9941,0,-1,0
Cc1cc2c3c(c1)C1(C(=O)N3C(C)(C)CC2C)C(C#N)=C(N)Oc2n[nH]c(C)c21 (stereo not drawn),1,2,21117*,1,?,0
COc1cc(OC)cc(-c2nnc(SCC(=O)N3CCCC3)o2)c1,2,1,2891,-4,0,118*
Cc1cc(-n2nc(C)cc2C)n2nc(C)c(-c3ccc(Cl)cc3)c2n1,18,-20,17908*,-4,13,-4
Cc1ccccc1-n1c(SCC(=O)N2CCOCC2)nc(O)cc1=O,-4,0,21580*,-7,?,-1
O=C(Nc1sccc1C(=O)NCc1ccco1)c1cccnc1,-1,3,16659*,32*,?,1
Cc1ccc(S(=O)(=O)Nc2ccc(-c3nc4ccc(C)cc4s3)cc2)cc1,-4,-3,2565,10,1,183*
CCOC(=O)COc1ccccc1/C=N\NC(=O)c1cc2c(ccc3ccccc32)o1,-10,-3,5224,31*,-3,8
CN(C)c1oc(-c2ccccc2Cl)nc1C#N,0,-2,10580,10,0,20
COc1cccc(Oc2c(C)oc3c(CN4CCOCC4)c(O)ccc3c2=O)c1,-2,-1,3331,23,-1,142*
COc1cc(C=NCc2ccccc2)ccc1O,-2,-2,3997,42*,0,-2
Cc1ccc(S(=O)(=O)N2CCN(C(=O)CN3CCc4ccccc4C3)CC2)cc1,-5,0,21614*,-4,-2,12
CC(C)(O)C1Cc2cc(/C=C/C(=O)O)c(O)cc2O1 (stereo not drawn),-4,-7,4805,15,0,8
O=C(Nn1cnnc1)c1csc2ccccc12,-5,-2,9789,-5,0,0
CS(=O)(=O)N1CCN(C(=O)c2cc(-c3ccccc3)nc3ccccc23)CC1,12,-1,9329,7,2,3
COc1ccccc1-c1coc2c(CN(C)C)c(O)ccc2c1=O,6,-5,3120,22,4,188*
CCN1/C(=C/c2ccc3cc(C)ccc3[n+]2CC)Sc2cc(C)ccc21,-63,-41,7083,3,55*,-8
COCCOC(=O)C1=C(C)Nc2ncnn2C1c1ccccc1 (stereo not drawn),-3,1,4425,3,-1,0
COC(=O)CSc1nnc(CNc2ccc(Cl)cc2)n1Cc1ccccc1,-10,-6,9319,13,-1,0
O=C(NC1CC1)c1cc2ccccc2o1,5,0,5425,-4,2,3
Cc1nn(C)cc1CNC(=O)c1ccccc1Br,2,-2,16520*,11,?,1
CC1(C)CC(=O)C2=C(C1)N(N1CCOCC1)C(N)=C(C#N)C2c1cccs1 (stereo not drawn),-18,0,2462,-1,-1,2
